Screens deposited in PubChem BioAssay by National Center for Advancing Translational Sciences (NCATS).
AmpC detergent – blocks E. coli AmpC beta-lactamase in detergent assay; P00811; AmpC hydrolysis of nitrocefin, absorbance 480 nm, 0.01% Triton; Potency, µM (titrated, usually from 114 µM), inactives show at the highest dose activity change, negative = inhibition, hits mostly inhibitors; 370,000 compounds, 0.041% hits; AID 485294;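 also: 0% = no-compound wells and -100% = no-enzyme wells; nearly all actives have a fitted effect of over 25% in size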
Target sequence (P00811 whole entry, looked up): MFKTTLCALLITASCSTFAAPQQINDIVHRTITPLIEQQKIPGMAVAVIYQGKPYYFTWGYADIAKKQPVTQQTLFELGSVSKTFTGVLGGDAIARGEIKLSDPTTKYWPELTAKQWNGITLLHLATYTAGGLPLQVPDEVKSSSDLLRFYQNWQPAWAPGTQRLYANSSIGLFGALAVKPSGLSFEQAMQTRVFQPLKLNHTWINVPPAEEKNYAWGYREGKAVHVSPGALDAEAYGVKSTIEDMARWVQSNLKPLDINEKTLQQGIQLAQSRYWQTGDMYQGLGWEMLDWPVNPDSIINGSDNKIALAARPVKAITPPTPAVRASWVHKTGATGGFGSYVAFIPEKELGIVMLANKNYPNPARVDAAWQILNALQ
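AmpC (5.3 nM in the dispensed reagent) in 20 mM phosphate pH 7.0 with 0.01% (detergent screen) or 0.0001% Triton X-100 was preincubated with compounds for 15 min at room temperature. Nitrocefin was then added from an 800 uM solution, and hydrolysis was followed at 480 nm.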
AmpC no deterg – AmpC beta-lactamase inhibition without detergent; AID 485341; AmpC nitrocefin hydrolysis, absorbance 480 nm, 0.0001% Triton; 330,000 compounds, 0.52% hits; Potency, µM (top dose mostly 57.1 µM), inactives show at the highest dose activity change, negative = inhibition, hits mostly inhibitors;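 also: plate controls were no compound for no effect and no enzyme for full effect; nearly all actives have a fitted effect of over 20% in size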
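20 mM phosphate pH 7.0 + 0.01% (detergent screen) or 0.0001% Triton X-100; 5.3 nM AmpC reagent; cpd preinc 15 min RT; nitrocefin (800 uM stock) to start; A480 q20 s × 4 min; Activity was normalised to no-enzyme and no-compound control wells.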
AMA1 RON2 block – inhibitors of Plasmodium falciparum AMA1-RON2 interaction. Potency, µM (titrated, usually from 58.2 µM), inactives show at the top dose activity change, negative = inhibition, hits mostly inhibitors. AlphaScreen AMA1-biotinylated RON2 peptide binding. 360,000 compounds, 0.2% hits. AID 720542;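 also: 0% = vehicle wells and -100% = peptide control; nearly all actives have a fitted effect of over 45% in size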
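AMA1 (3D7) with his tag at 25 nM final met compounds first, then biotinylated RON2 peptide at 25 nM; detection used donor plus acceptor beads, 10 µg/mL apiece, read by AlphaScreen after 30 min at room temperature.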
RE007 growth inh – less growth of the S. pombe RE007 Vpr strain; 360,000 compounds, 0.21% hits; S. pombe RE007 Vpr strain, BacTiter-Glo ATP luminescence, 24 h; Potency, µM (highest dose often 92.2 µM), inactives show top-dose activity change, negative = less growth, most hits filed as inhibitors; AID 651644; active = well fitted falling curve with a large enough effect; inconclusive = small, poorly fitted or top-dose-only effect; inactive = no such curve, though single readings can be large or run the other way; also: nearly all actives have a fitted effect of over 50% in size
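Fission yeast RE007 carrying one integrated HIV-1 vpr copy, seeded at OD 0.01 in PMG+AL medium with 23 nL pinned compound. Grown 24 h at 30 degrees; viability read by BacTiter-Glo luminescence after 5 min.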
* = called active by the depositor; u = inconclusive; x = no result shown; ! = not confirmed by another sample; [ ] = dose if it differs, or a comment. Sampled rows, rich in hits. Any-hit rate of the full collection: about 0.79%. Unless noted, calls follow the shape of the dose curve; as a rule, active = well fitted curve in the direction sought with a large enough effect; inconclusive = small, poorly fitted or top-dose-only effect, or another doubt; inactive = no such curve, though single readings can be large; an effect the other way counts as inactive or inconclusive. Unless noted, % is scaled to controls: 0 for no effect and ±100 for the full control effect; potency is read from the fitted curve at half-maximal effect.

SMILES	AmpC detergent	AmpC no deterg	AMA1 RON2 block	RE007 growth inh
CCn1nc2cc(C(=O)NCc3cc(C(F)(F)F)cc(C(F)(F)F)c3)ccc2c1OC	0%	55%	-6%	1%
COc1ccc(/C(C)=N/OC/C(O)=C(\C#N)c2nc3ccccc3[nH]2)c(OC)c1	-12%	14µM*	82%	0%
CC(C)(C)c1ccc(C(=O)Nc2ccccc2C(=O)OCc2cc(=O)n3ccsc3n2)cc1	15%	x	x	x
CCOC(=O)C1=C(C)NC(C)=C(C(=O)OCC)C1c1cccc([N+](=O)[O-])c1	x	x	-11%	8%
COc1cccc(NC(=O)Cn2c(=O)ccc3cc(S(=O)(=O)N4CCC(C)CC4)ccc32)c1	2%	x	x	x
C[C@H]1[C@H](NC(=O)C(=NOC(C)(C)C(=O)O)c2csc(N)n2)C(=O)N1S(=O)(=O)O	4µM*	5µM*	19%	0%[18.4 µM]
Cc1ccc(-n2cc(C(=O)OCc3ccc(F)c(F)c3)c3ccccc3c2=O)cc1	4%	x	x	x
CSc1ccccc1NC(=O)c1cc(CC(C)C)on1	4%	10µM*	37%	-9%
Cc1ccc2nc(N3CCN(c4cccc(Cl)c4)CC3)c(-n3nc(C)cc3C)nc2c1	20%	x	x	x
Cc1ccccc1NC(=O)CSc1n[nH]c(-c2ccccn2)n1	0%	-10%	8.9µM*	7%
COC(=O)c1ccc(N2CCc3ccccc32)c([N+](=O)[O-])c1	-12%	-24%	13µM*	4%
COc1ccc(CCNC(=S)NC(=O)c2ccc(Br)cc2)cc1OC	0%	-25%	56%	-27%
CCCOc1cccc(-c2cc(C(=O)N/N=C/c3ccccn3)c3ccccc3n2)c1	u	-8%	91%	17%
Cc1ccc2c(c1)c(=O)c1ccccc1n2CCCC(=O)Nc1ccc(C)c(F)c1	-2%	x	x	x
CCOC(=O)c1csc(N)n1	-2%	-24%	-3%	10%
C(C#CCCCCCCCCC[n+]1ccccc1)#CCCCCCCCCC[n+]1ccccc1	-7%	199%	-16%	7.9µM*
Cc1nc2c(o1)C(=O)c1ccccc1C2=Nc1ccccc1	x	x	-29%	7.1µM*
CC(=O)N[C@@H](Cc1ccc(O)cc1)C(=O)N[C@H](C(=O)N[C@@H](C)C(=O)N[C@H](C#N)CC(=O)O)C(C)C	-4%	-12%	x	x
O=C(NNC(=S)NC(=O)c1ccccc1[N+](=O)[O-])c1ccccc1O	4%	-23%	0.71µM*	-5%
O=C1CCCc2cc(S(=O)(=O)N3CCCC(C(=O)NCc4ccccc4Cl)C3)ccc2N1 (configuration not stated)	28%	x	x	x
COc1cc(-c2cc3n(C)c(C)c(CCC(=O)NC4CCCCC4)c(=O)n3n2)cc(OC)c1OC	-6%	x	x	x
Cc1ccc(C(=O)Nc2ccc(-c3csc(C)n3)cc2)cc1	4%	-17%	-24%	-7%
CC1CN(CCCCN2C(=O)c3ccccc3C2=O)CC(C)O1 (configuration not stated)	-12%	-2%[11.4 µM]	-18%	-5%
COc1cc(/C=N/N=C(/N)c2nonc2N)cc(Br)c1OCc1ccccc1C	3%	-47%	20%	-14%
Cc1ccc(OCCN2CCNCC2)c([N+](=O)[O-])c1	-9%	-7%	-29%	-13%
SMILES	AmpC detergent	AmpC no deterg	AMA1 RON2 block	RE007 growth inh
O=C(Nc1cccc(C(=O)Nc2ccc(Br)cc2)c1)c1ccccc1	-10%	32µM*	0%	-22%
O=C1c2ccccc2C(Nc2ccc3c(c2)OCCO3)N1Cc1ccc2c(c1)OCO2 (configuration not stated)	u	10µM*	u	7%
Cc1ccc(Cl)cc1-n1ncc2c(N3CCC(C)CC3)ncnc21	6%	x	x	x
COc1ccc(C(C[N+](=O)[O-])c2c(C)[nH]n(-c3ccccc3)c2=O)cc1 (configuration not stated)	-2%	-31%	-2%	11µM*
NC(=O)C1CCN(CC(=O)c2c[nH]c3ccc(F)cc23)CC1	10%	0.14µM*	-13%	8%
CC1CCCN(c2ccc(C(=O)NCC3CCCO3)cn2)C1 (configuration not stated)	-2%	0.2µM*	-1%	-3%
COc1ccccc1NC(=O)Cn1ncc2c1-c1ccccc1OC2	-14%	6.3µM*	0%	2%
c1ccc2c3c([nH]c2c1)-c1[nH]ncc1CC3	0%	-34%	-12%	-20%
Cc1ccc(NC(=S)NC(=O)C2CCCC2)cc1C	0%	3.2µM*	39%	u
O=C1C(NS(=O)(=O)c2ccc(Cl)cc2)=C(N2CCCCC2)C(=O)c2ccccc21	-4%	-26%	11µM*	-22%
Cc1csc(N=Nc2ccc(N(C)C)cc2)[n+]1[O-]	x	x	14µM*	u
Cc1ccc(S(=O)(=O)Nc2cccc(-c3ccc(N4CCCCCC4)nn3)c2)cc1	-13%	0.71µM*	-11%	0%
Cc1nc(CSc2nsc(/C=C/N(C)C)c2C#N)cs1	0%	20µM*	-11%	8%
O=c1oc2ccccc2cc1-c1nc2ccccc2o1	-2%	-20%	41%	u
CNC(=S)N/N=C/C1=CCC2CC1C2(C)C (configuration not stated)	-15%	-31%	59%	5%
CCCOc1ccc(NC(=O)CC2C(=O)N(c3ccc(C)cc3)C(=O)N2C(C)C)cc1 (configuration not stated)	11%	x	x	x
O=c1c2ccccc2sn1-c1cccc(Cl)c1	x	x	-11%	10µM*
Oc1ccc(C2=NN(c3ccccc3)C(c3ccc(F)cc3)C2)cc1 (configuration not stated)	13%	-57%	3%	40µM*
CC1CN(S(=O)(=O)c2ccc(C(=O)Nc3ccc(S(=O)(=O)Nc4nccs4)cc3)cc2)CC(C)O1 (configuration not stated)	-9%	-36%	0%	x
CCOc1ccc(NC(=O)C2CCC(CNS(=O)(=O)c3ccc4c(c3)CCCC(=O)N4)CC2)cc1 (configuration not stated)	1%	x	x	x
O=C(Nc1ccccc1)c1sc2cc(C(F)(F)F)cnc2c1-c1cccs1	1%	4.5µM*	2%	-10%
Cn1c(=O)c(=O)n(C)c2cc(S(=O)(=O)CCC(=O)N3CCOCC3)ccc21	6%	4µM*	4%	9%
CCOc1ccc(N(CC)C(=O)COc2cc(=O)n(CC)c3ccccc23)cc1	-9%	106%	-11%	1%
CCOc1ccccc1NC(=O)c1cc(CC(C)C)oc1C	4%	0.32µM*	7%	-30%
CCCCSCCCNC(=O)c1cn(C)c2ccc(S(=O)(=O)N3CCCCCC3)cc2c1=O	7%	x	x	x
CC(C)CCN(C)C1CCN(S(=O)(=O)c2ccc(F)cc2)CC1	-12%	10µM*	-1%	-3%
Cc1ccc2c(c1)-c1c(cnn1CC(=O)NC(C)CCc1ccco1)CO2 (configuration not stated)	u	11%	-3%	-1%
COc1cc(OC)cc(-c2cc3ccc(OC)cc3cn2)c1	5%	57%	22%	40µM*
Cn1c(=O)c2c(nc(N3CCOCC3)n2Cc2ccccc2F)n(C)c1=O	5%	x	x	x
Cc1ccc(N2CCN(C(=O)c3cnn(-c4ccc(F)cc4F)c3C3CCN(C(=O)OC(C)(C)C)CC3)CC2)c(C)c1	6%	x	x	x
